About 79,000 compounds went through this panel and 15% of them were active in at least one assay; those are over-represented in the sample as a whole. Unmarked numbers belong to inactive results. Active and inactive are the calls of the source. Rule as the data show it: active = growth inhibition above about 70%; inactive = the rest.
Tests used:
[1] = NCI Yeast Anticancer Drug Screen. Data for the rad50 strain (AID 155);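 also: 0% = growth of vehicle-only cultures of the same strain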; settings: S. cerevisiae rad50 strain growth inhibition, hits give high values
Outline: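 A DNA repair-deficient yeast mutant serves as the test organism; compound-induced growth inhibition is calculated against vehicle-treated cells.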

[2] = NCI Yeast Anticancer Drug Screen. Data for the mec2-1 strain (AID 157); settings: S. cerevisiae mec2-1 strain, hits give high values
Outline: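 mec2-1 yeast strain, carrying an alteration in DNA damage repair or cell cycle control, was exposed to compounds; growth inhibition was measured relative to vehicle-treated controls.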

[3] = NCI Yeast Anticancer Drug Screen. Data for the sgs1 mgt1 strain (AID 161);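 also: 0% = growth of cultures given vehicle only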; settings: S. cerevisiae sgs1 mgt1 strain, hits give high values
Outline: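 This yeast growth screen uses a strain with defined DNA-repair lesions; compound-treated growth is compared with vehicle-treated growth.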

[4] = NCI Yeast Anticancer Drug Screen. Data for the cln2 rad14 strain (AID 165);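 also: 0% = growth equal to vehicle treated cultures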; settings: S. cerevisiae cln2 rad14 strain, hits give high values
Outline: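 Yeast carrying cln2 and rad14 alterations (cell cycle control and DNA damage repair) were exposed to compounds. Growth inhibition was measured against vehicle-treated controls.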

[5] = NCI Yeast Anticancer Drug Screen. Data for the bub3 strain (AID 167); settings: S. cerevisiae bub3 mutant strain, hits give high values
Outline: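 Inhibition values come from growth of compound-treated mutant yeast normalised to vehicle-treated controls.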

[6] = NCI Yeast Anticancer Drug Screen. Data for the mlh1 rad18 strain (AID 175); settings: S. cerevisiae mlh1 rad18 strain growth inhibition, hits give high values
Outline: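 Growth inhibition of the yeast strain was measured after compound exposure and expressed relative to vehicle-treated controls. The strain carries defined defects in DNA damage repair.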

[7] = at 5.0 µM (retest, dose inferred, filed as 0.5)
[8] = at 50.0 µM (retest, dose inferred, filed as 5.0)

| SMILES | growth inhibition [1, 7] | growth inhibition [1, 8] | growth inhibition ([1]; at 50.0 µM) | growth inhibition [2, 7] | growth inhibition [2, 8] | growth inhibition ([2]; at 50.0 µM) | growth inhibition [3, 7] | growth inhibition [3, 8] | growth inhibition ([3]; at 50.0 µM) | growth inhibition [4, 7] | growth inhibition [4, 8] | growth inhibition ([4]; at 50.0 µM) | growth inhibition [5, 7] | growth inhibition [5, 8] | growth inhibition ([5]; at 50.0 µM) | growth inhibition [6, 7] | growth inhibition [6, 8] | growth inhibition ([6]; at 50.0 µM) |
| --- | --- | --- | --- | --- | --- | --- | --- | --- | --- | --- | --- | --- | --- | --- | --- | --- | --- | --- |
| Cc1c(N=Nc2ccc(Cl)cc2)c(-c2ccccc2)n(C2OC(CO)C(O)C(O)C2O)c(=S)c1C#N (configuration not stated) | -9% | 89% (active) | 96.6% (active) | -13% | 96% (active) | 97.2% (active) | 18% | 48% | 97.5% (active) | 18% | 95% (active) | 97.1% (active) | -2% | 95% (active) | 97.3% (active) | -7% | 96% (active) | 97.4% (active) |
| N#CCCN(CCC#N)Cc1c(O)c(O)c(CN(CCC#N)CCC#N)c2ccccc12 | -2% | 12% | 61.1% | -1% | 41% | 48% | -10% | 46% | 59.2% | 0% | -7% | 46.2% | -3% | 26% | 54% | -4% | 25% | 59% |
| COc1ccc(C(=O)Nc2ccc(Cl)cc2)cc1 | -21% | -17% | 3.75% | -26% | -12% | 1.85% | 0% | 0% | 5.85% | -7% | 5% | 44.2% | -14% | -6% | -8.95% | -8% | -11% | -23.3% |
| C/C=C/C/S(=N\S(=O)(=O)c1ccc(C)cc1)c1ccccc1 (configuration not stated) | 4% | 93% (active) | 96.7% (active) | 4% | 88% (active) | 95.5% (active) | 11% | 97% (active) | 81.5% (active) | 1% | 73% (active) | 40.9% | -7% | 97% (active) | 94.7% (active) | 5% | 95% (active) | 93.3% (active) |
| N#CC(C#N)=c1c2nsnc2c(=C(C#N)C#N)c2nsnc12 | 71% (active) | 88% (active) | -9.1% | 19% | 82% (active) | -1.6% | 52% | 90% (active) | -9.75% | 55% | 83% (active) | -47.7% | 60% | 91% (active) | -14.2% | 36% | 87% (active) | 7.45% |
| Cc1ccc(N2C(=O)CCSC2=S)cc1C | -1% | 87% (active) | 97.2% (active) | 0% | 35% | 80.5% (active) | 4% | 96% (active) | 98.3% (active) | -2% | 32% | 38.9% | -5% | 77% (active) | 68.7% | -2% | 98% (active) | 95.4% (active) |
| CC(C)(C)OC(=O)Nc1cccc(Cl)c1 | 11% | 71% (active) | 73.2% (active) | -4% | 12% | 14.8% | -1% | 7% | 55.7% | -2% | -20% | 2.9% | 46% | -2% | 10.2% | 4% | 33% | 80.5% (active) |
| COc1cccc2c1C(=O)c1c(O)c3c(c(O)c1C2=O)C[C@@](O)(C(=O)CO)C[C@@H]3OC1CC(N(C)C)C(O)C(C)O1 (some centres not stated) | 94% (active) | 95% (active) | 90.1% (active) | 96% (active) | 97% (active) | 91.8% (active) | 97% (active) | 97% (active) | 91.2% (active) | 96% (active) | 95% (active) | 88.8% (active) | 95% (active) | 97% (active) | 89.3% (active) | 94% (active) | 94% (active) | 90.7% (active) |
| CN(C)CC1CCCCCC(Br)C1=O (configuration not stated) | 18% | 78% (active) | 63.9% | 14% | 80% (active) | 70.2% (active) | 11% | 92% (active) | 84% (active) | 12% | 69% | 91.5% (active) | -7% | 21% | 7.05% | 55% | 96% (active) | 91% (active) |
| OCCc1ccccc1C(c1ccccc1)c1ccccc1 | 5% | 98% (active) | 99.3% (active) | -4% | 99% (active) | 99.4% (active) | 1% | -16% | 99.2% (active) | 8% | 99% (active) | 98.8% (active) | 0% | 99% (active) | 99.2% (active) | 4% | 99% (active) | 98.9% (active) |
| CCCCCC/C=C/C#CCCCCCCCC(=O)O | 30% | 15% | 5.5% | 21% | 11% | 9.2% | 33% | 37% | 14% | 17% | 16% | 11.8% | 19% | 3% | 17.3% | 57% | 44% | -88.8% |
| COc1ccc(C2c3cc4c(cc3OC(NCCO)C2C)OCO4)cc1 (configuration not stated) | -3% | 88% (active) | 89% (active) | -43% | 86% (active) | 92.5% (active) | -50% | 82% (active) | 90.3% (active) | 5% | 78% (active) | 92% (active) | -24% | 95% (active) | 91.2% (active) | -18% | 91% (active) | 88.2% (active) |
| COc1ccc(C(=O)Cc2ccc(Cl)cc2)cc1OC | -12% | -1% | 6.3% | -7% | -13% | 2.65% | -14% | -17% | 10.5% | 9% | -3% | -4.45% | -1% | -1% | 3.55% | -17% | -22% | 16.6% |
| O=C(O)C(Cc1cc(I)c(O)c(I)c1)c1ccccc1 (configuration not stated) | -14% | 29% | 60.1% | -1% | 34% | 19.2% | -25% | 38% | 16.8% | -5% | 41% | 32.6% | -4% | 29% | 21.9% | 0% | 45% | 57.5% |
